{
  "source": "PubChem BioAssay (NCATS)",
  "note": "Inconclusive results are not listed. Calls of active or inactive are those of the source. The call rests on the fitted dose curve. On the % scale 0 is the no-effect control and ±100 the full control effect.",
  "data": [
    {"test": "Primary qHTS for inhibitors of MERS-S pseudo-typed particle cell entry (AID 1479149); further: nearly all actives have a fitted effect of over 60% in size", "settings": "MERS-S pseudotyped particle entry, luciferase; series mostly up to 57.1 µM; activity change, negative = inhibition: at the top concentration", "values": [
      {"smiles": "CC(C(=O)O)c1ccc(/C=C2\\CCCCC2=O)cc1", "note": "(configuration not stated)", "outcome": "inactive"},
      {"smiles": "O=c1cc[nH]c(=O)[nH]1", "outcome": "inactive"},
      {"smiles": "N[C@@H](CCC(=O)N[C@@H](CS)C(=O)NCC(=O)O)C(=O)O", "outcome": "inactive [at 26.4 µM]"},
      {"smiles": "O=C1CC[C@H](C(=O)N2CCCCC2)N1", "outcome": "inactive"},
      {"smiles": "O=C1O[C@H](CO)[C@@H](O)[C@H](O)[C@H]1O", "outcome": "inactive"},
      {"smiles": "CN=C(NC#N)NCCSCc1nc[nH]c1C", "outcome": "inactive"},
      {"smiles": "CS(=O)(=O)c1ccc([C@@H](O)[C@@H](CF)NC(=O)C(Cl)Cl)cc1", "outcome": "inactive"},
      {"smiles": "Cc1c[nH]c2ccccc12", "outcome": "inactive"},
      {"smiles": "Clc1ccc2nsnc2c1NC1=NCCN1", "activity change, negative = inhibition": "-25.5% (inactive)"},
      {"smiles": "CCN(Cc1ccncc1)C(=O)C(CO)c1ccccc1", "note": "(configuration not stated)", "outcome": "inactive"},
      {"smiles": "C#C[C@]1(O)CC[C@H]2[C@@H]3CCc4cc(OC5CCCC5)ccc4[C@H]3CC[C@@]21C", "activity change, negative = inhibition": "4.24% (inactive)"},
      {"smiles": "NS(=O)(=O)c1cc(-c2nn[nH]n2)c(NCc2cccs2)cc1Cl", "outcome": "inactive"},
      {"smiles": "CCCCCCCC(=O)OCC(COC(=O)CCCCCCC)OC(=O)CCCCCCC", "activity change, negative = inhibition": "-17.5% (inactive)"},
      {"smiles": "CC(C)Cc1ccc(C(C)C(=O)O)cc1", "note": "(configuration not stated)", "outcome": "inactive"},
      {"smiles": "COCCCOc1ccnc(CS(=O)c2nc3ccccc3[nH]2)c1C", "note": "(configuration not stated)", "outcome": "inactive"},
      {"smiles": "CCOC(=O)c1ccccc1O", "activity change, negative = inhibition": "-1.04% (inactive)"},
      {"smiles": "OC[C@H]1O[C@@H](Oc2ccc(O)cc2)[C@H](O)[C@@H](O)[C@@H]1O", "outcome": "inactive"},
      {"smiles": "Cc1cc(C)nc(NS(=O)(=O)c2ccc(N)cc2)n1", "activity change, negative = inhibition": "1.85% (inactive)"},
      {"smiles": "CCN1CCCC1CNC(=O)c1cc(S(=O)(=O)CC)c(N)cc1OC", "note": "(configuration not stated)", "activity change, negative = inhibition": "2.2% (inactive)"},
      {"smiles": "C[C@]12CCC(=O)C=C1CC[C@@H]1[C@@H]2[C@@H](O)C[C@@]2(C)[C@H]1CC[C@]2(O)C(=O)COC(=O)CCC(=O)O", "outcome": "inactive"},
      {"smiles": "O=C(CS(=O)Cc1ccco1)NC/C=C\\COc1cc(CN2CCCCC2)ccn1", "note": "(configuration not stated)", "activity change, negative = inhibition": "1.29% (inactive)"},
      {"smiles": "NCCNCCNCCN", "outcome": "inactive"},
      {"smiles": "CC(=O)Oc1cccc(O)c1", "activity change, negative = inhibition": "-22.5% (inactive)"},
      {"smiles": "COc1ccc(C2C(=O)c3ccccc3C2=O)cc1", "outcome": "inactive"},
      {"smiles": "CCCCC(O)/C=C(C)/C=C/C=C/C(=O)N1CCCC1=O", "note": "(configuration not stated)", "outcome": "inactive"},
      {"smiles": "NC(N)=Nc1nc(CSCC/C(N)=N/S(N)(=O)=O)cs1", "outcome": "inactive"},
      {"smiles": "Nc1ccc(C(=O)O)cc1", "outcome": "inactive"},
      {"smiles": "CC(=O)[C@@]1(O)CC[C@H]2[C@@H]3C[C@H](C)C4=CC(=O)C=C[C@]4(C)[C@@]3(F)[C@@H](O)C[C@@]21C", "outcome": "inactive"},
      {"smiles": "O=C(O)Cc1cccc(-c2cc(CCCCCCc3ccc(O[C@H]4O[C@H](CO)[C@@H](O)[C@H](O)[C@@H]4O)c(-c4cccc(CC(=O)O)c4)c3)ccc2O[C@H]2O[C@H](CO)[C@@H](O)[C@H](O)[C@@H]2O)c1", "outcome": "inactive [at 0.573 µM]"},
      {"smiles": "Clc1cccc(C(c2ccc3nc[nH]c3c2)n2ccnc2)c1", "note": "(configuration not stated)", "activity change, negative = inhibition": "-18.5% (inactive)"},
      {"smiles": "CC(=O)OC(C)C[N+](C)(C)C", "note": "(configuration not stated)", "outcome": "inactive"},
      {"smiles": "CC(=O)OCC(COC(C)=O)OC(C)=O", "outcome": "inactive"},
      {"smiles": "NC(=O)NC1NC(=O)NC1=O", "note": "(configuration not stated)", "outcome": "inactive"},
      {"smiles": "Nc1c(I)cc(I)c(C(=O)N(CCC(=O)O)c2ccccc2)c1I", "outcome": "inactive"},
      {"smiles": "COc1cc(/C=C/C(=O)O[C@H]2CC[C@]34C[C@]35CC[C@]3(C)[C@@H]([C@H](C)CCC=C(C)C)CC[C@@]3(C)[C@@H]5CC[C@H]4C2(C)C)ccc1O", "outcome": "inactive"},
      {"smiles": "O=c1[nH]c(=O)n([C@H]2O[C@H](CO)[C@@H](O)[C@@H]2O)cc1/C=C\\Br", "activity change, negative = inhibition": "-32.2% (inactive)"},
      {"smiles": "O=C(O)/C=C\\C(=O)O", "outcome": "inactive"}
    ]}
  ]
}
